Screening data: PubChem BioAssay, National Center for Advancing Translational Sciences (NCATS)
Cruzain inh Det = inhibitors of Trypanosoma cruzi cruzain with detergent; purified cruzain, Z-FR-AMC fluorescence, 0.01% Triton; Potency, µM, inactives show max response, negative = inhibition, most hits filed as inhibitors; 0.43% of 200,000 active;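 also: plate controls were neutral wells for no effect and buffer without enzyme for full effect; nearly all actives have a fitted effect of over 40% in size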
Target sequence (P25779 123-467 limits assumed): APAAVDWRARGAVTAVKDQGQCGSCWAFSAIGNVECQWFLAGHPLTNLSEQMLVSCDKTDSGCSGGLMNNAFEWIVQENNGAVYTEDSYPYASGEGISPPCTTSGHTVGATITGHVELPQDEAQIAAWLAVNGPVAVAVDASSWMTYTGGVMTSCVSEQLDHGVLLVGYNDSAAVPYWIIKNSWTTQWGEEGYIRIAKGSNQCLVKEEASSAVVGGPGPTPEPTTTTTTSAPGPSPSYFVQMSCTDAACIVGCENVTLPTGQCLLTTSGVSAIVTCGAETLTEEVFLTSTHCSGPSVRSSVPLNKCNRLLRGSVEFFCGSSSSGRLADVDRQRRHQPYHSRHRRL
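Purified cruzain (1.5 nM final) was preincubated with compounds for 15 min at room temperature in 100 mM sodium acetate pH 5.5, 5 mM DTT, 0.01% Triton X-100. Reaction started with 2 uM Z-FR-AMC; AMC fluorescence change over 60 s gave activity.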
Cruzain noTriton = blocks cruzain activity in detergent-free assay | 2.3% of 200,000 active | purified cruzain, Z-FR-AMC fluorescence, no detergent | Potency, µM, inactives show max response, negative = inhibition, hits mostly inhibitors | AID 1476 | P25779;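 also: plate controls were enzyme without inhibitor for no effect and buffer without enzyme for full effect; nearly all actives have a fitted effect of over 40% in size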
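Purified cruzain at 1.5 nM, pre-incubated 15 min with compound at room temperature in 100 mM sodium acetate pH 5.5, 5 mM DTT, 0.00005% Triton X-100. Reaction started with 2 uM Z-FR-AMC; AMC fluorescence increase over 60 s gives rate.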
Papain inh = counter-screen for cruzain inhibitors: papain inhibition; shares compounds with Cruzain inh Det; purified papain, Z-FR-AMC fluorescence cleavage; Potency, µM, without a hit: max response, negative = inhibition, hits mostly inhibitors; 41% of 410 active; AID 2161;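 also: 0% = no-compound wells and -100% = no-enzyme wells; nearly all actives have a fitted effect of over 35% in size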
Target sequence (P00784 whole entry, looked up): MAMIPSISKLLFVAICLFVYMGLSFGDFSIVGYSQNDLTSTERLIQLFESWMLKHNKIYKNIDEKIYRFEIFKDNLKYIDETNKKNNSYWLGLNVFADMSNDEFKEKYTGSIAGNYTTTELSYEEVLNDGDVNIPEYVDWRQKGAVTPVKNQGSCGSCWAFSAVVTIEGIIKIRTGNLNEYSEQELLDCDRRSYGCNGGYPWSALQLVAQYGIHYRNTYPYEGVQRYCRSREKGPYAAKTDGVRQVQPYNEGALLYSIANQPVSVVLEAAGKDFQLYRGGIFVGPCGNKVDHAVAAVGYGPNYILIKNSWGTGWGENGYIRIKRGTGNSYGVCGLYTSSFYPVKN
An asterisk follows results filed as active; ? = inconclusive; . = no result shown. Sampled rows, rich in hits. Any-hit rate of the full collection: about 2.5%. Calls follow the shape of the dose curve; as a rule, active = well fitted curve in the direction sought with a large enough effect; inconclusive = small, poorly fitted or top-dose-only effect, or another doubt; inactive = no such curve, though single readings can be large; an effect the other way counts as inactive or inconclusive. Potency is read from the fitted curve at half-maximal effect.

SMILES	Cruzain inh Det	Cruzain noTriton	others
O=c1oc2c(CN3CCOCC3)c(O)ccc2c2c1CCC2	?	-75.7%
CCC1CO1 (centres undefined)	4.1%	-7.5%
COc1ccc(NC(=O)c2c(C)oc3ccc(O)c(CN4CCCC(C)C4)c23)cc1 (centres undefined)	-5.5%	-16.3%
CC[C@@H]1C(c2cccc(C)c2)=NN(c2ccccc2)[C@H]1C(=O)N1CCOC1=O	0.6%	2.9%
COc1cc(C(=O)N2CCc3c([nH]c4ccccc34)C2c2ccc(F)cc2)cc(OC)c1OC (centres undefined)	0.9%	-4.0%
O=C(c1ccc(OCCN2CCCCC2)cc1)c1c(-c2ccc(O)cc2)sc2cc(O)ccc12	-5.3%	-11.7%	Papain inh=-2.7%
O=C(NCCCc1nc2ccccc2n1Cc1cccc(Cl)c1)C1CCCCC1	-10.4%	1.7%
CCN(CC)CCCNC(=O)Cn1nc(C)n2c(cc3sccc32)c1=O	-2.4%	-1.0%
CCOC(=O)c1c(C)[nH]c(CCC(=O)NCc2cc(OC)c(OC)c(OC)c2)c1C	2.8%	-11.1%
COc1ccc(C2CC(c3ccccc3)=NN2C(=O)COC(=O)c2cc(S(=O)(=O)N3CCOCC3)ccc2Cl)cc1 (centres undefined)	0.7%	12.6µM*
CCN(c1ccccc1)c1nc(C#N)nc(N(CC)c2ccccc2)n1	.	.	Papain inh=3.16µM*
COc1ccc(Br)cc1CNC(=O)CCSCc1ccc(C)cc1	-0.1%	15.2%
Cc1cc(OCC(=O)NCC2(N3CCN(C)CC3)CCCCC2)cc(C)c1Cl	3.9%	5.4%
O=C(NCC(c1ccco1)S(=O)(=O)c1cccs1)c1ccc(C(F)(F)F)cc1 (centres undefined)	-2.2%	10.3%
CC(=O)C1=C(C)NC(SCC(=O)c2ccc(F)cc2)=C(C#N)C1c1ccco1 (centres undefined)	-17.1%	-17.4%
CCc1ccccc1NC(=O)c1cnc2sc(N3CCOCC3)nn2c1=O	7.9%	-1.2%
O=C(Nc1ccc(Cl)c(C(F)(F)F)c1)C(Cc1ccccc1)NS(=O)(=O)c1cccc2nsnc12 (centres undefined)	-9.4%	20µM*
CC1CCN(c2oc(-c3cccs3)nc2S(=O)(=O)c2ccc(Cl)cc2)CC1	-1.0%	0.9%
O=C(c1ccco1)N1CCN(c2ncnc3c2[nH]c2ccc(Cl)cc23)CC1	14.1µM*	?	Papain inh=-9.6%
FC(F)Sc1ccc(N=C2NN=C(c3ccc4c(c3)OCCO4)CS2)cc1	0.3%	3.16µM*	Papain inh=-12.3%
Cc1ccc(N2CC(c3nc4ccccc4n3CCC3CCCCC3)CC2=O)cc1 (centres undefined)	-3.9%	0.3%
C[C@]12CC[C@@H]3c4ccc(O)cc4CC[C@H]3[C@@H]1CC[C@H]2O	0.2%	1.4%
N#C/C(=C\c1cn(Cc2ccccc2F)c2ccccc12)C(=O)NCc1ccco1	-3.5%	-2.7%
O=C(Cc1c(O)c2ccccc2[nH]c1=O)N(Cc1ccccc1)Cc1ccccc1	-2.6%	-3.1%
COc1ccccc1N1CCN(C(=O)CCc2nnc3n(C)c(=O)c4sccc4n23)CC1	6.8%	-6.8%
SMILES	Cruzain inh Det	Cruzain noTriton	others
O=C(N/N=C/c1ccc2ccccc2c1)c1ccc(COc2ccc3c(c2)CCC3)o1	-11.2%	20µM*
CCC1=C2CC[C@H]3C(=O)N(c4ccccc4)C(=O)[C@H]3[C@H]2[C@@]2(Cc3ccccc3)C(=O)N(CC(=O)OC)C(=O)N2C1=O	-5.9%	7.9%
Cc1ccc2nc(-c3ccc(NC(=O)COC(=O)c4ccco4)cc3)sc2c1	-2.1%	?
COc1ccc2[nH]c3c(c2c1)CCNC3=O	-3.0%	-2.7%
CC1CCCN(c2ccc(C(=O)OCC(=O)N3c4ccccc4Sc4ccccc43)cc2[N+](=O)[O-])C1 (centres undefined)	-3.5%	3.98µM*	Papain inh=10.0%
Cc1cc2n(n1)CCCN2C(=O)Nc1ccc(C)c(Cl)c1	-3.8%	1.3%
N#Cc1nc(Nc2cc(Cl)cc(Cl)c2)nc(NC2CCCC2)n1	.	.	Papain inh=1.41µM*
O=C(/C=C/c1ccc2c(c1)OCO2)Nc1ccc(-n2nncc2-c2ccccc2)cc1	.	.	Papain inh=14.1µM*
O=C(CCN1C(=O)/C(=C/C=C/c2ccccc2)SC1=S)Nc1nccs1	-0.7%	3.16µM*	Papain inh=-5.7%
COc1ccc(/C=N/NC(=O)c2nn(-c3ccc(C)c(C)c3)c(=O)c3ccccc23)cc1	-6.4%	-10.7%
COc1ccc(-c2cnnn2-c2ccc(NC(=O)/C=C/c3ccc(OC)c(OC)c3)cc2)cc1	3.55µM*	12.6µM*	Papain inh=-14.4%
CCOc1ccc(-c2nn3c(-c4cc(-c5ccccc5)n[nH]4)nnc3s2)cc1	.	.	Papain inh=-3.2%
CCOC(=O)N1CCN(Cc2ccccn2)CC1	-1.2%	-4.0%
Nc1cc(C(=O)OCC(=O)NCc2ccc(F)cc2)ccc1Cl	3.8%	0.1%
Cc1ccc(CSCCNC(=O)/C=C/c2ccc(Cl)cc2)cc1	3.8%	12.6µM*
O=C1S/C(=C\c2ccccc2)C(=O)N1CC(O)Cn1c2ccccc2c2ccccc21 (centres undefined)	-3.8%	31.6µM*
COc1ccc(NC(=O)c2ccc3c(c2)N(Cc2cccc(Cl)c2)C(=O)c2ccccc2S3(=O)=O)cc1Cl	-0.2%	3.16µM*
O=c1cc(-c2ccccc2Cl)oc2c(NS(=O)(=O)c3cc(Cl)cc(Cl)c3O)ccc(O)c12	25.1µM*	4.7%	Papain inh=4.47µM*
COc1ccccc1N1Cc2ccccc2C1	-3.7%	15.8µM*
COc1cc(NC(=O)CN(C)S(=O)(=O)c2ccc3c(c2)CCCC(=O)N3)cc(OC)c1OC	-0.6%	-7.2%
O=C(Nc1cccc(Br)c1)Nc1nc2c(s1)CCCCCC2	-6.3%	8.5%
COc1ccc(NC(=O)CCn2c(=O)c3cccn3c3cccnc32)c(OC)c1	-0.6%	5.5%
COc1ccc(NC(=O)CN(c2ccc(C)cc2)S(=O)(=O)c2cccc3nonc23)cc1OC	-5.6%	?
COc1ccc(OCCCn2c(CCNC(=O)C3CCCCC3)nc3ccccc32)cc1	.	.	Papain inh=-8.8%
COc1ccc(Nc2nc(C#N)nc(NC3CCCC3)n2)cc1	.	.	Papain inh=0.562µM*
SMILES	Cruzain inh Det	Cruzain noTriton	others
COc1cc(/C=C/C(=O)Nc2ccc(N3CCCCC3)c(S(=O)(=O)Nc3ccccc3Cl)c2)cc(OC)c1OC	-2.0%	13.2%
CCOC(=O)c1sc(NC(=O)c2c(-c3ccccc3)c(-c3ccccc3)nn(C)c2=O)nc1C	-6.0%	?
COCCn1c(SCc2ccccc2F)nc2c([nH]c3ccccc32)c1=O	-0.9%	-4.8%
Cc1ccccc1-c1nn2c(=O)cc(CN3CCN(C(=O)/C=C/c4ccccc4)CC3)nc2s1	-10.4%	-18.8%
COc1ccccc1NC(=O)C1=C(C)NC(SCC(=O)c2ccc(C)cc2)=C(C#N)C1c1ccco1 (centres undefined)	-9.9%	12.6µM*
Cc1cc(C(=O)NCc2ccccc2)c2c(C)nn(-c3cccc(Cl)c3C)c2n1	-2.1%	2.8%
O=C(Nc1ccc(O)c(-c2nc3ccccc3o2)c1)c1sc2ccccc2c1Cl	1.3%	13.5%
COc1ccccc1OCCn1c(CCNC(=O)C2CCCCC2)nc2ccccc21	.	.	Papain inh=1.9%
Cc1cc(OCCCn2c(CCNC(=O)C3CCCCC3)nc3ccccc32)ccc1Cl	1.41µM*	6.6%	Papain inh=12.6µM*
COc1ccc(C(=O)NCc2ccc3c(c2)CCN3C(=O)c2ccc(F)cc2)cc1	-0.4%	9.8%
COc1cccc(Cn2c(=O)n(-c3ccc(Br)cc3F)c(=O)c3sc4ccccc4c32)c1	-4.8%	12.6µM*
O=C(Nc1nc2ccc(F)cc2s1)c1cccc(S(=O)(=O)N2CCc3ccccc32)c1	-1.2%	7.94µM*
COC(=O)CCC(C)C1CCC2C3C(O)C[C@@H]4CC(O)CC[C@@]4(C)C3CC(O)[C@]12C (some centres undefined)	-0.3%	?	Papain inh=3.3%
CCCN(CCC)c1nc(N)nc(C#N)n1	.	.	Papain inh=2µM*
Cc1ccc(S(=O)(=O)c2nc(-c3ccco3)oc2NCC2CCCO2)cc1 (centres undefined)	11.2µM*	10µM*	Papain inh=-13.7%
CSc1nc(N(CCO)CCO)c2sc3nc(-c4ccco4)c4c(c3c2n1)CCC4	10µM*	3.16µM*	Papain inh=12.6µM*
